Drawing on PubChem BioAssay, this text covers composite z-score and z-score for five molecules.

Assay [1] relates to Wnt5a (protein binding on small-molecule microarray). The assay is described as follows: Wnt5a binders on small-molecule microarray, primary screen, biophysical, 635/667 nm fluorescence (AID 1142).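 Further: fluorescence read at 667 nm with signal to noise per printed feature.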 The settings on record: 635 nm fluorescence, higher = more signal.
Assay [2] in a line: cell viability in Huh7 cells, primary screen, cytotoxicity control for HCV replication inhibitor project, CellTiter-Glo luminescence, basal, 48 h (AID 1143).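 Further: Huh7 hepatoma cells carrying a hepatitis C replication reporter with no stimulus; test concentration not given here.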 The settings on record: Huh7 HCV replicon, higher = more signal, called active from +8 up or from −8 down. In general terms: Cellular ATP, detected with luciferase, serves as a proxy for viable cell number.
The nature of assay [3]: P. aeruginosa biofilm formation inhibitors, primary screen, PAO1 strain, BacTiter-Glo luminescence, LB-PBS (AID 1144). To be noted: 12 h, higher = more signal.
The nature of assay [4]: CREB reporter modulators without forskolin, primary screen, cell-based, PC12, CRE-LacZ reporter, unstimulated (AID 1145). To be noted: no forskolin, luminescence, 4.5 h, higher = more signal, called active from +8 up or from −8 down.
Assay [5] in a line: CREB reporter modulators under forskolin, primary screen, cell-based, PC12, CRE-LacZ reporter, forskolin-stimulated (AID 1146).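 Further: PC12 cells with 6xCRE LacZ reporter stimulated by forskolin 10 µM; beta-galactosidase reporter signal reflecting CREB driven transcription.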 The settings on record: luminescence, 4.5 h, higher = more signal, called active from +8 up or from −8 down.
The target of assay [6] is Streptavidin (Streptomyces avidinii) (UniProt P22629). Description: streptavidin binders on small-molecule microarray, primary screen, artefact control for SMM compound annotation, biophysical, 635/667 nm fluorescence (AID 1147).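 Further: signal reflects streptavidin binding to arrayed compounds as a control protein.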 The settings on record: streptavidin binding, higher = more signal.
Assay [7] in a line: small-molecule binders of probe aInhba, primary screen, biochemical, small-molecule microarray, 635/667 nm fluorescence (AID 1148).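 Further: score merges 667nm spot fluorescence with signal-to-noise for antibody binding to printed compounds.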 The settings on record: higher = more signal.
Assay [8] addresses Torsin-1A (Homo sapiens) (UniProt O14656). The assay is described as follows: torsin A binders from cell lysate, primary screen, small-molecule microarray, wild-type, 635/667 nm (AID 1149). To be noted: COS7 hTOR1A-WT lysate, 635 nm fluorescence, higher = more signal.
The target is the same in assay [9]. The assay is described as follows: small-molecule binders of mutant TOR1A in lysate, primary screen, cell lysate, small-molecule microarray, COS7 lysate, 635/667 nm fluorescence (AID 1150).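 Further: score pools 667 nm emission and signal to noise measuring lysate protein binding.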 To be noted: COS7 hTOR1A mutant lysate, 635 nm fluorescence, higher = more signal.
Assay [10] relates to Sonic hedgehog protein (Shh). The assay is described as follows: small-molecule binders of Shh protein, primary screen, biochemical, small-molecule microarray, 635/667 nm fluorescence (AID 1151).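 Further: Shh protein binding to compounds spotted on small-molecule microarray slides; score combines spot fluorescence intensity with signal-to-noise across triplicate slides.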 To be noted: small-molecule microarray binding, 635 nm fluorescence; higher = more signal.
The nature of assay [11]: E. coli DRC41 culture turbidity changes, primary screen, E. coli filamentation inducer project, strain DRC41, OD650, 48 h (AID 1152).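 Further: E. coli MC1000 strain DRC41 lacking acrAB efflux pump and sulA.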 The settings on record: E. coli DRC41 (acrAB sulA), higher = more signal, called active from +8 up or from −8 down.
Assay [12] can be described thus: small-molecule binders of probe aLefty1, primary screen, biochemical, small-molecule microarray, 635/667 nm fluorescence (AID 1153).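 Further: score merges spot fluorescence with signal-to-noise ratio from the scanned slide images.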 To be noted: higher = more signal.
Assay [13] is described as follows: PSAC antagonists in infected red cells, primary screen, cell-based, P. falciparum Indochina, OD700, 1 h (AID 1154). To be noted: P. falciparum Indochina infected RBC osmotic lysis, higher = more signal, called active from +8 up or from −8 down.
Assay [14] can be described thus: PSAC antagonists in infected red cells, primary screen, cell-based, P. falciparum Indochina, OD700, 2 h (AID 1155).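 Further: lysis reports solute entry through the parasite surface anion channel PSAC; channel blockers reduce lysis of infected cells.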 To be noted: P. falciparum Indochina infected erythrocytes, osmotic lysis OD700; higher = more signal, called active from +8 up or from −8 down.
The nature of assay [15]: osmotic lysis modulators in infected erythrocytes, primary screen, PSAC antagonist project, cell-based, P. falciparum Indochina, OD700, 3 h (AID 1156). To be noted: higher = more signal, called active from +8 up or from −8 down.
Assay [16] is described as follows: PSAC antagonists in infected red cells, primary screen, cell-based, P. falciparum Indochina, OD700, 18 h (AID 1157). The settings on record: P. falciparum Indochina infected erythrocytes, osmotic lysis OD700, 18 h; higher = more signal, called active from +8 up or from −8 down.
Assay [17] in a line: modulators of S6 phosphorylation in cells, primary screen, cell-based, A549, cytoblot, luminescence, serum-stimulated (AID 1158).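 Further: serum-stimulated A549 lung adenocarcinoma cells; signal is phosphorylated S6 detected by cytoblot immunostaining with HRP secondary.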 The settings on record: A549 phospho-S6 cytoblot, 5 h, higher = more signal.
In assay [18] the target is NADPH oxidase 2 (Homo sapiens) (UniProt P04839). Description: NOX2-dependent H2O2 signal modulators, primary screen, NOX inhibitor project, cell-based, HEK293-NOX2, PMA-stimulated, Amplex Red fluorescence (AID 1159). Further: test concentration not given here. To be noted: 45 min, higher = more signal, called active from +8 up or from −8 down.
For assay [19], the target named is NADPH oxidase 4 (Homo sapiens) (UniProt Q9NPH5). Description: NOX4-dependent H2O2 signal modulators, primary screen, NOX inhibitor project, cell-based, HEK293-NOX4, tetracycline-induced, Amplex Red fluorescence (AID 1160). To be noted: 45 min, higher = more signal, called active from +8 up or from −8 down.
Assay [20] addresses NADPH oxidase 5 (Homo sapiens) (UniProt Q96PH1). Description: NOX5-dependent H2O2 signal modulators, primary screen, NOX inhibitor project, cell-based, HEK293-NOX5, Amplex Red fluorescence (AID 1161). To be noted: HEK293-NOX5, ionomycin, 45 min, higher = more signal.

Calls of active or inactive are those of the source. Unless noted, how the calls were made is not given here.

Sequence of NADPH oxidase 5 (Homo sapiens) (Q96PH1 whole entry, looked up): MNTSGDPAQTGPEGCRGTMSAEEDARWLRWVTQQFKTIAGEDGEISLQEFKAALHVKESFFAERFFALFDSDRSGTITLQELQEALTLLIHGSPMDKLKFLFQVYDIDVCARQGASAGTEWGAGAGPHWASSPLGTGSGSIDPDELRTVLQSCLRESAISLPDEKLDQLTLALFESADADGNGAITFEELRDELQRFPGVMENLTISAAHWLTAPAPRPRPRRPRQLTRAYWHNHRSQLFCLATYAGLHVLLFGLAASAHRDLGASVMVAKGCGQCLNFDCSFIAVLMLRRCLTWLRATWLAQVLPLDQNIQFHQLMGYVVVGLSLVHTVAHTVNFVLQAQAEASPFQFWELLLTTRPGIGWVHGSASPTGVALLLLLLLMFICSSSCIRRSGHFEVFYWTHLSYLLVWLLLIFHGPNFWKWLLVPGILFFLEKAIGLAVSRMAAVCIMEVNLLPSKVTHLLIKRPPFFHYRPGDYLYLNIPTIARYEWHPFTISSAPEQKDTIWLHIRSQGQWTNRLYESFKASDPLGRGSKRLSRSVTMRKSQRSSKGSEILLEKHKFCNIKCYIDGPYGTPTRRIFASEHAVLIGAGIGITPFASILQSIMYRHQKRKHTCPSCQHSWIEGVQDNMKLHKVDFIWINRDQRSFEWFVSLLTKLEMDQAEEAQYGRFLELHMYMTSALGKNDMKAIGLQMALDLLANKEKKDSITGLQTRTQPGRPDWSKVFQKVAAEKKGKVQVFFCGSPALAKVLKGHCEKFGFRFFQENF
Sequence of NADPH oxidase 2 (Homo sapiens) (P04839 whole entry, looked up): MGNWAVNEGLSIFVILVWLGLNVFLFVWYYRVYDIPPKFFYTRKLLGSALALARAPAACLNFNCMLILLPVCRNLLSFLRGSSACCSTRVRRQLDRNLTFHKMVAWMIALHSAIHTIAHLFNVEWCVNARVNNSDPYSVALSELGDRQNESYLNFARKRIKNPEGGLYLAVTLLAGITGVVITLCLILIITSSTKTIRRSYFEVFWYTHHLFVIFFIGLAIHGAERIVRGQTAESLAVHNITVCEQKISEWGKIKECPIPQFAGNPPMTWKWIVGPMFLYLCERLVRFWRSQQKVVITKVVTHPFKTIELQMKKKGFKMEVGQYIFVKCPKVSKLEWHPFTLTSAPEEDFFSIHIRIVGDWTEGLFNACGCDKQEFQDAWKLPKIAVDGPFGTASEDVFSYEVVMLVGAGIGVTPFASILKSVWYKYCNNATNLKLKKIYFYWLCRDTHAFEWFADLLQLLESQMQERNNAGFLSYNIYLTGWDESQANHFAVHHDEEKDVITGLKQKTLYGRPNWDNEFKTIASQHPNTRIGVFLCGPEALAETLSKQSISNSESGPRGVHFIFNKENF
Sequence of Torsin-1A (Homo sapiens) (O14656 whole entry, looked up): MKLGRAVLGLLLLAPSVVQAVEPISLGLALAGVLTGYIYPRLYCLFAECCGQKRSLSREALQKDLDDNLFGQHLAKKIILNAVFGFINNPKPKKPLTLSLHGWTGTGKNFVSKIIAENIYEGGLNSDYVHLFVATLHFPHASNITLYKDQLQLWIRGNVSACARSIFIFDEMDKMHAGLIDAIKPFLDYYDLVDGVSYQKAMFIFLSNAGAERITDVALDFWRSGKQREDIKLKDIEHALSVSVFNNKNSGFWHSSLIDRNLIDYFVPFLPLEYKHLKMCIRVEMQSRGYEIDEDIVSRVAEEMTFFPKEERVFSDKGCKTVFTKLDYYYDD
Sequence of NADPH oxidase 4 (Homo sapiens) (Q9NPH5 whole entry, looked up): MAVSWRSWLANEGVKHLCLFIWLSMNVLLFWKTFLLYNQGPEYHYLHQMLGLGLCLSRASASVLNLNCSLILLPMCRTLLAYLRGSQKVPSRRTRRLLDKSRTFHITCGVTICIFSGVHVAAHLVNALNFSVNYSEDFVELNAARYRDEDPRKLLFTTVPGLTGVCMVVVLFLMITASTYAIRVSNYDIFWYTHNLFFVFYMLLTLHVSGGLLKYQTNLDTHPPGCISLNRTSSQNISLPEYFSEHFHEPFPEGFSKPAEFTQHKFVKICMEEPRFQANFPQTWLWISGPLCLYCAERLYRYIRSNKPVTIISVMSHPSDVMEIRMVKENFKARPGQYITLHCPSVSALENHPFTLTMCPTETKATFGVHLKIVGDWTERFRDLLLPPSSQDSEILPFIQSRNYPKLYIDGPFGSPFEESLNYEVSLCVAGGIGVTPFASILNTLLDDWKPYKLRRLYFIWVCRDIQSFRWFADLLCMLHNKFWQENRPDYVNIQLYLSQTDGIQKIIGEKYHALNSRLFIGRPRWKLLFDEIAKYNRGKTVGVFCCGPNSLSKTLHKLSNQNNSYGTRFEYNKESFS
Sequence of Streptavidin (Streptomyces avidinii) (P22629 whole entry, looked up): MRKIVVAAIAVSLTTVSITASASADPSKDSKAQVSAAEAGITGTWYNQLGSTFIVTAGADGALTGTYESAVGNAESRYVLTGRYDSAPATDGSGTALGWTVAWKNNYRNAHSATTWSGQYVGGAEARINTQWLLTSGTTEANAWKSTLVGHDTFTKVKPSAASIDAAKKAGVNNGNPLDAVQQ

For `CCN(CC)c1ccc(N2CC=CC34O[C@@H]5C=CCOC(=O)[C@@H]5[C@H]3C(=O)N(CCCCCCO)[C@@H]4C2=O)cc1` (stereo not given in full), the composite z-score was -0.452 in [1]; -0.881 in [6]; -0.154 in assay [7]; 0.914 with Torsin-1A (Homo sapiens) [8]; 0.339 with Torsin-1A (Homo sapiens) [9]; -0.326 in [10]. In addition, in assay [12], the composite z-score is 0.176. The z-score in [2] is -0.289 (inactive); in assay [3], -0.593 (inactive); in assay [4], -0.488 (inactive); in assay [5], -1.57 (inactive); in assay [11] it was 2.74 (inactive); in [13] it was 2.21 (inactive). The z-score in [14] was 0.184 (inactive); in [15], 0.404 (inactive); in assay [16] it was -0.313 (inactive); in assay [17] it was 0.411; in [18], -0.262 (inactive); in [19], 0.301 (inactive). The z-score in [20] came out at 1.17.
Turning to `COCCCNC(=O)[C@@H]1c2ccccc2C(=O)N(Cc2ccccc2)[C@H]1c1ccc(CO)cc1`, the composite z-score in assay [1] stood at 0.23; in assay [6] it was 0.158; in assay [7], 0.343; with Torsin-1A (Homo sapiens) [8], 0.662; with Torsin-1A (Homo sapiens) [9] it was 1.29; in [10] it was 0.857. The molecule also displayed a composite z-score in assay [12] of 0.603. Further, the z-score in [2] is 0.285 (inactive); in [3], 0.397 (inactive); in assay [4], 0.648 (inactive); in [5], -1.01 (inactive); in assay [11], -0.134 (inactive); in assay [13] it was 0.481 (inactive). The z-score in assay [14] is -0.307 (inactive); in assay [15], 0.239 (inactive); in [16] it was 0.129 (inactive); in [17], -0.0034; in [18], -0.694 (inactive); in [19], 0.572 (inactive). The z-score in [20] was -2.19.
Consider `COc1ccc([C@H]2C[C@H]3C(I)=C[C@@H]2C(=O)[C@]32CO2)cc1`, for which the composite z-score in assay [1] is -0.149; in assay [6] it was 1.25; in [7] it was -0.152; in the assay with Torsin-1A (Homo sapiens) [8], -0.067; in the assay with Torsin-1A (Homo sapiens) [9] it was -0.126; in assay [10], 0.817. Besides, the composite z-score in [12] was -0.28. Further, the z-score was -0.307 (inactive) in assay [2]; -0.125 (inactive) in assay [3]; 5.38 (inactive) in assay [4]; -1.6 (inactive) in assay [5]; 0.794 (inactive) in assay [11]; 0.524 (inactive) in assay [13]. The z-score in assay [14] is 0.0528 (inactive); in [15] it was 0.255 (inactive); in [16], -0.0393 (inactive); in assay [17] it was 0.759; in assay [18], -0.546 (inactive); in assay [19], -0.298 (inactive). For the same molecule, in assay [20], the z-score was -0.974.
`CCOC(=O)C[C@H]1[C@H](OC(=O)c2ccc(-c3ccccc3)cc2)[C@@H](NC(=O)c2ccccc2)c2cc(OCCCO)ccc2N1C(=O)Cc1ccc(OC)cc1`: the composite z-score in assay [1] is 0.0137; in [6], -0.238; in [7] it was 0.0001; with Torsin-1A (Homo sapiens) [8], -0.0369; in the assay with Torsin-1A (Homo sapiens) [9] it was -0.456; in assay [10] it was 0.0151. Further, in assay [12], the composite z-score was -0.0601. Further, the z-score in assay [2] was 0.0974 (inactive); in assay [3], -0.962 (inactive); in assay [4] it was 0.0035 (inactive); in assay [5] it was -0.701 (inactive); in assay [11] it was 0.118 (inactive); in assay [13] it was 1.93 (inactive). In addition, the z-score was 0.442 (inactive) in [14]; -0.113 (inactive) in [15]; 0.41 (inactive) in assay [16]; -0.0916 in assay [17]; 1.31 (inactive) in [18]; -0.847 (inactive) in [19]. Also, in assay [20], the z-score was 2.5.
Consider `C=C(C(=O)CC[C@H](OC(C)=O)c1ccccc1OCCO)C(C)C`, for which the composite z-score in [1] was -0.138; in assay [6], -0.455; in assay [7], -0.188; with Torsin-1A (Homo sapiens) [8], 0.229; with Torsin-1A (Homo sapiens) [9], -0.752; in assay [10], 2.19. Further, in assay [12], the composite z-score was -0.147. Also, the z-score in assay [2] was -8.56 (active); in [3], -0.679 (inactive); in assay [4], 9.01 (active); in [5], -0.422 (inactive); in [11] it was 0.0974 (inactive); in assay [13], 2.27 (inactive). Moreover, the z-score in assay [14] is 2.54 (inactive); in assay [15] it was -4.78 (inactive); in [16], -0.431 (inactive); in [17], 0.66; in [18] it was -5.71 (inactive); in [19], -2.22 (inactive). Also, in [20], the z-score is -3.36.
